The target in assay [1] is Luciferin 4-monooxygenase (Photinus pyralis) (UniProt P08659). In words: CCTE_Simmons_QuantiLum_inhib_2: CCTE's Firefly Luciferase Inhibition Assay, Simmons Lab (AID 2283767).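 On AC50: potency for inhibitors that lower luciferase luminescence relative to DMSO.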 The gist of the method:
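Counter-screen for nonspecific enzyme inhibition: purified firefly luciferase incubated 30 min at 37C with chemicals up to 87.5 uM final, then luminescence measured after luciferin/dATP injection; activity fitted against DMSO baseline.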

Assay [2] is described as follows: ACEA_AR_antagonist_AUC_viability: ACEA Biosciences xCELLigence Real-Time Cell Analysis on Androgen Receptor Antagonism for Viability (AID 2283776).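 Further: 22Rv1 human prostate cancer cells growing on impedance electrode plates; area under impedance growth curve at 80 h after dosing as viability; hits lower the growth signal relative to DMSO meaning cytotoxicity.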 The gist of the method:
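Viability endpoint from label-free cell-index monitoring: 22Rv1 cultures treated with an eight-point 1:4 dilution series starting at 100 uM final, AUC at 80 h fitted against DMSO.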

Assay [3] can be described thus: ACEA_ER_AUC_viability: ACEA Biosciences xCELLigence Real-Time Cell Analysis on Estrogen Receptor Agonism for Viability (AID 2283782).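 Further: continuous compound exposure with impedance area under curve over 80 h; hit means loss of impedance signal meaning reduced cell growth or viability.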 Put shortly:
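T-47D human breast cells in phenol red-free RPMI1640 with 10% charcoal-stripped FBS were dosed with an 8-point 1:4 dilution series from 100 uM top final concentration, in duplicate. Impedance-based growth was followed for 80 h; AUC analysed versus DMSO.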

Assay [4] can be described thus: ACEA_AR_agonist_AUC_viability: ACEA Biosciences xCELLigence Real-Time Cell Analysis on Androgen Receptor Agonism for Viability (AID 2283775).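 On AC50: viability read 80 hours after compound addition.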 Put shortly: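 Read-out is area under the impedance curve at 80 h post-dose in 22Rv1 cells, with DMSO as baseline and signal loss taken as reduced viability. Compounds ran in duplicate from 100 uM final.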
The nature of assay [5]: ArunA_Migration_hNC: ArunA Biomedical's Oris Neural Crest (hNC) Cell Migration Assay (AID 2283755). The gist of the method: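 Human H9-derived neural crest stem cells, 60,000/well on Matrigel, 16 h at 37C, then 72 h chemical exposure after seeding-stopper removal. Migration into detection zone read as calcein-AM fluorescence (ex494/em517), relative to DMSO.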
Assay [6] in a line: ArunA_NOG_NeuriteLength: ArunA Biomedical's Neurite Outgrowth (NOG) Assay for Neurite Length (AID 2283757). Put shortly:
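Differentiated human H9-derived neurons were exposed for 48 h from seeding, then stained with Hoechst and βIII-tubulin. Automated high-content imaging gave total neurite length per valid neuron, counting processes >10 um. Loss of signal was scored versus DMSO.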

Assay [7] can be described thus: ArunA_NOG_NeuritesPerNeuron: ArunA Biomedical's Neurite Outgrowth (NOG) Assay for Neurites Per Neuron (AID 2283758). The gist of the method:
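Differentiated human H9-derived neurons exposed to chemicals for 48 h from seeding, then stained with Hoechst and βIII-tubulin/DyLight 488. Automated imaging counted neurites (processes >10 um) per valid neuron; loss of signal versus DMSO scored.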

For assay [8], the system named is chicken Androgen Receptor (AR), gene 422165. In words: ATG_chAR_XSP1: Attagene TRANS-FACTORIAL Multi-Species (XSP1) HepG2 Assay for chicken Androgen Receptor (AR) (AID 2283768). The gist of the method: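 HepG2 cells transiently transfected with multiplexed GAL4-UAS reporter units expressing chimeric chicken AR-Gal4; 3 nM 6-alpha-fluorotestosterone for partial AR stimulation; 24 h after dosing, reporter mRNA by RT-PCR and capillary electrophoresis, gain-of-signal versus DMSO.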

Assay [9] relates to frog Androgen Receptor (AR), gene 399456. Description: ATG_frAR_XSP1: Attagene TRANS-FACTORIAL Multi-Species (XSP1) HepG2 Assay for frog Androgen Receptor (AR) (AID 2283770). How it is done:
ATG_XSP1_multi-species_TRANS is a cell-based, multiplexed assay created by modifying the existing Attagene TRANS-FACTORIAL system to include a panel of nuclear receptors from some or all the following species: human (Homo sapiens), mouse (Mus musculus), frog (Xenopus laevis), zebrafish (Danio rerio), chicken (Gallus gallus), and turtle (Chrysemys picta). The ECOTOX-FACTORIAL format uses HepG2, a human liver cell line, with measurements taken at 24 hours after chemical dosing in a 24-well plate. Xsp1 included 3 nM 6-alpha-fluorotestosterone to partially stimulate the androgen receptor.ATG_frAR_XSP1 is one of 29 assay components measured or calculated from the ATG_XSP1_multi-species_TRANS assay. It is designed to make measurements of mRNA induction, a form of inducible reporter, as detected with fluorescence intensity signals by Reverse transcription polymerase chain reaction (RT-PCR) and Capillary electrophoresis technology.The assay endpoint ATG_frAR_XSP1 was analyzed in the positive analysis fitting direction relative to DMSO as the negative control and baseline of activity. […] Furthermore, this assay endpoint can be referred to as a primary readout, because this assay has produced multiple assay endpoints where this one serves a reporter gene function. […]

For assay [10], the system named is zebrafish Androgen Receptor (AR), gene 100005148. Description: ATG_zfAR_XSP1: Attagene TRANS-FACTORIAL Multi-Species (XSP1) HepG2 Assay for zebrafish Androgen Receptor (AR) (AID 2283771). The gist of the method: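 HepG2 cells were transiently transfected with a zebrafish AR-GAL4 reporter system and partially stimulated with 3 nM 6-alpha-fluorotestosterone. Reporter mRNA was measured after 24 h dosing by RT-PCR with capillary electrophoresis, and gain-of-signal was fitted relative to DMSO.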

Assay [11] concerns zebrafish Estrogen Receptor (ESR2B), gene 317733. Description: ATG_zfER2b_XSP1: Attagene TRANS-FACTORIAL Multi-Species (XSP1) HepG2 Assay for zebrafish Estrogen Receptor (ESR2B) (AID 2283773). The gist of the method: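 HepG2 cells transiently transfected with multiple GAL4-UAS reporter units expressing chimeric zebrafish ER2b-Gal4; 24 h chemical exposure with 3 nM 6-alpha-fluorotestosterone present. Reporter mRNA measured by RT-PCR and capillary electrophoresis; gain of signal fitted versus DMSO.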

The test system of assay [12] is frog Estrogen Receptor (ESR2), gene 100174814. Description: ATG_frER2_XSP1: Attagene TRANS-FACTORIAL Multi-Species (XSP1) HepG2 Assay for frog Estrogen Receptor (ESR2) (AID 2283774). Put shortly: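 HepG2 cells transiently transfected with GAL4-UAS multiplexed reporter units expressing chimeric NR-Gal4 proteins; reporter mRNA measured 24 h after dosing by RT-PCR, FAM labeling, HpaI digestion and capillary electrophoresis. Gain-of-signal relative to DMSO; 3 nM 6-alpha-fluorotestosterone present.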

In assay [13] the test system is frog Estrogen Receptor (ESR1), gene 398734. Description: ATG_frER1_XSP1: Attagene TRANS-FACTORIAL Multi-Species (XSP1) HepG2 Assay for frog Estrogen Receptor (ESR1) (AID 2283777). The gist of the method: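 Read-out: fluorescent reporter mRNA via RT-PCR, HpaI digestion and capillary electrophoresis, after 24 h chemical exposure of transiently transfected human HepG2 cells expressing exogenous NR-Gal4 chimeras. DMSO served as baseline for positive-direction fitting.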

In assay [14] the test system is zebrafish Estrogen Receptor (ESR2A), gene 317734. In words: ATG_zfER2a_XSP1: Attagene TRANS-FACTORIAL Multi-Species (XSP1) HepG2 Assay for zebrafish Estrogen Receptor (ESR2A) (AID 2283778). The gist of the method:
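HepG2 cells transiently transfected with multiplexed GAL4-UAS reporter units and chimeric NR-GAL4 receptors; 24 h compound exposure with 3 nM 6-alpha-fluorotestosterone present. Reporter mRNA quantified by RT-PCR and capillary electrophoresis, gain-of-signal fitted relative to DMSO.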

For assay [15], the target named is chicken Estrogen Receptor (ESR1), ESR1 (gene 396099) (UniProt P06212). In words: ATG_chERa_XSP1: Attagene TRANS-FACTORIAL Multi-Species (XSP1) HepG2 Assay for chicken Estrogen Receptor (ESR1) (AID 2283779). Put shortly:
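HepG2 cells transiently transfected with multiplexed GAL4-UAS reporter units expressing chimeric NR-Gal4 proteins; 3 nM 6-alpha-fluorotestosterone present. Reporter mRNA measured 24 h after dosing by RT-PCR, FAM labelling, HpaI digest and capillary electrophoresis; gain of signal versus DMSO.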

The subject of assay [16] is turtle Estrogen Receptor (ESR1), gene 101933533. Description: ATG_trERa_XSP1: Attagene TRANS-FACTORIAL Multi-Species (XSP1) HepG2 Assay for turtle Estrogen Receptor (ESR1) (AID 2283781). Put shortly: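 HepG2 cells transiently transfected with GAL4-UAS reporter units and chimeric NR-Gal4 constructs, dosed for 24 h with 3 nM 6-alpha-fluorotestosterone present. Reporter mRNA was quantified by RT-PCR, fluorescent labelling and capillary electrophoresis, with gain of signal fitted relative to DMSO.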

Assay [17] in a line: ArunA_NOG_NucleusCount: ArunA Biomedical's Neurite Outgrowth (NOG) Assay for Nucleus Count (AID 2283756). The gist of the method:
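Human H9-derived differentiated neurons were exposed for 48 h right after seeding. Hoechst-stained nuclei gated by size and intensity were counted by automated high-content imaging as viable neurons. Loss of signal vs DMSO.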

The nature of assay [18]: ArunA_NOG_BranchPointsPerNeurite: ArunA Biomedical's Neurite Outgrowth (NOG) Assay for Branch Points Per Neurite (AID 2283759). The gist of the method: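 Automated image analysis traced neurites (processes >10 um) from valid cell bodies after Hoechst and βIII-tubulin staining. hNN cells from H9 embryonic stem cells, 48 h exposure. Fitted bidirectionally against DMSO.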

Values joined by “and” are separate entries in the source; they are usually repeats but may differ in a detail not shown here. Equal entries are not always repeated. Results filed as inconclusive are left out. The source holds several records for some structures; these can differ, active in one and inactive in another. Active and inactive are the calls of the source. How the source made its calls: active means hit-call score of the fitted dose curve at least 0.9, where 1 is the maximum; inconclusive means response in the unintended direction; inactive means score below 0.9.

The results in this text go back to PubChem BioAssay (EPA / NIEHS).

Chain of Luciferin 4-monooxygenase (Photinus pyralis) (P08659 whole entry, looked up): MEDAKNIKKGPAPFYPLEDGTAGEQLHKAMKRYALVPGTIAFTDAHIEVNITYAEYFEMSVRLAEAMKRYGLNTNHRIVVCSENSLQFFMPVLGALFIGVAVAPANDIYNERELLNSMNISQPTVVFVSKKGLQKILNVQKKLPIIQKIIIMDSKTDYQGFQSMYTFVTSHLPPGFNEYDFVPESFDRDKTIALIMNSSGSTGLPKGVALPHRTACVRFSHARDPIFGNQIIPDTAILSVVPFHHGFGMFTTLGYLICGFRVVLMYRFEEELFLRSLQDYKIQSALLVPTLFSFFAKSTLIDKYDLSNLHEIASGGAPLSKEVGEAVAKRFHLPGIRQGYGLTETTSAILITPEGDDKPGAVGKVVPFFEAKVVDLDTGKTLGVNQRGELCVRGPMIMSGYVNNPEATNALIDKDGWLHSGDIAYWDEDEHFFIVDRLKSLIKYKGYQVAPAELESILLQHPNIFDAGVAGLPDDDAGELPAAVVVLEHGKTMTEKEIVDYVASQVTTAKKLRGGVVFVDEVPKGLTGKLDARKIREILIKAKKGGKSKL
Chain of chicken Estrogen Receptor (ESR1), ESR1 (gene 396099) (P06212 whole entry, looked up, the tested form may be a part): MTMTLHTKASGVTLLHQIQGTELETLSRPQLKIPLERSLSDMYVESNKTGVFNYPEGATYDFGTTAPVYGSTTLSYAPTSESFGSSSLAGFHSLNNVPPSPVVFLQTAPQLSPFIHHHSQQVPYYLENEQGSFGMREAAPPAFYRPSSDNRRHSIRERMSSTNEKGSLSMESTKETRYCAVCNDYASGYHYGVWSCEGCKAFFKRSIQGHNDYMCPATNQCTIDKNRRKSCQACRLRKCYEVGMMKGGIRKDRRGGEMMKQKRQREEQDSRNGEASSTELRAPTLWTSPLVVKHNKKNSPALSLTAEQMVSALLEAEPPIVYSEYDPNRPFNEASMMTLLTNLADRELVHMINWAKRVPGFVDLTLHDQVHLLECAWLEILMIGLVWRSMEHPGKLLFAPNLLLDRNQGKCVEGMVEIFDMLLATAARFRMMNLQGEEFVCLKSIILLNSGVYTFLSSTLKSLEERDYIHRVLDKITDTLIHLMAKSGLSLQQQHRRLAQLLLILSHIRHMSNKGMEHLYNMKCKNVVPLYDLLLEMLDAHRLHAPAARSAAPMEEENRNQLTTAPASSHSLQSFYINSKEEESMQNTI

In the case of `O=C1O[C@H]([C@@H](O)CO)C(O)=C1O`, the outcome in [1], in assay [2] and in assay [3] was inactive.

Take `CCCCCc1ccc(N)cc1`: the outcome in assay [1], in assay [2] and in assay [3] was inactive. Moreover, the AC50 in assay [4] and in [3] was 50 µM (active) each time.

As for `CN(C[C@@H](CC[N+]12CCC(C3CCCCC3)(CC1)CC2)c1ccc(Cl)c(Cl)c1)C(=O)c1cc(C(F)(F)F)cc(C(F)(F)F)c1`, the molecule was classed as inactive in assay [1]. Also, the AC50 (commonly the concentration giving half of the maximal activity seen) in [4] is 5.81 µM (active); in assay [2], 5.8 µM (active); in assay [3], 10.6 µM (active).

For `NCc1cccc(C2CCN(C(=O)c3ccc(C#Cc4ccccc4F)o3)CC2)c1`, in assay [1], the molecule was called inactive. Also, the AC50 in [2] is 22.1 µM (active); in assay [3], 7.73 µM (active).

In the case of `CN1C(=O)CC[C@H]1c1cccnc1`, the result in assay [4], in assay [2] and in [3] was inactive.

`CC(C)(c1cc(Br)c(O)c(Br)c1)c1cc(Br)c(O)c(Br)c1`: the outcome in [5], in assay [6], in [7], in assay [1], in assay [8] and in [9] was inactive. Besides, the outcome in [10], in [11], in assay [13], in assay [14], in [15] and in assay [16] was inactive. Also, the AC50 in assay [12] was 11.8 µM (active); in assay [2], 24.3 µM (active); in assay [3], 73.3 µM (active).

In the case of `CC(=O)N1CCN(c2ccc(OC[C@H]3CO[C@](Cn4ccnc4)(c4ccc(Cl)cc4Cl)O3)cc2)CC1`, the call in assay [1] was inactive. The AC50 in assay [4] is 29.2 µM (active); in assay [2], 32.4 µM (active); in [3] it was 86.7 µM (active).

As to `CCCCCCCCOC(=O)c1cc(O)c(O)c(O)c1`, the AC50 in assay [5] was 120 nM (active) and 452 nM (active); in assay [1], 31.5 µM (active); in assay [4] it was 35.3 µM (active); in assay [2] it was 13.5 µM (active); in [3], 10 µM (active). Moreover, the molecule was called inactive in assay [17] and in [18].
